# eLon inh: inhibits E. coli Lon protease; actives 0.42% (n = 360,000); AID 602123; P0A9M0; purified E. coli Lon protease, fluorescence polarization; inhibition, % at 7.94 µM; in the data active = inhibition above about 13%, passing the limit was not always enough
# ZTA counter: counter-screen for EBNA-1 inhibitors: inhibitors of Epstein-Barr virus ZTA; P03206; ZTA-DNA binding, fluorescence polarization; inhibition, % at 11 µM; actives 0.15% (n = 320,000); AID 2234; in the data active = inhibition above about 33%
# LANA DNA inh: inhibitors of KSHV LANA C-terminal domain DNA binding; inhibition, % at 9 µM; MBP-C-LANA/FAM-LBS DNA binding, fluorescence polarization; actives 0.078% (n = 340,000);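 active = highest replicate inhibition at or above 60% at 9 µM, even if other replicates fall short; inactive = all replicates below 60% inhibition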
# Keap1 Nrf2 FP: Keap1-Nrf2 (human) interaction inhibition | inhibition, % at 9.4 µM | Q14145 | actives 0.15% (n = 340,000) | AID 504523 | Keap1 Kelch-Nrf2 peptide fluorescence polarization, 1536-well; in the data active = inhibition above about 12%;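 note: human Keap1 Kelch domain with fluorescein labeled Nrf2 9mer peptide probe; higher means more block of Keap1 binding to Nrf2 peptide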
# Target sequence (Q14145 whole entry, looked up, the tested form may be a part): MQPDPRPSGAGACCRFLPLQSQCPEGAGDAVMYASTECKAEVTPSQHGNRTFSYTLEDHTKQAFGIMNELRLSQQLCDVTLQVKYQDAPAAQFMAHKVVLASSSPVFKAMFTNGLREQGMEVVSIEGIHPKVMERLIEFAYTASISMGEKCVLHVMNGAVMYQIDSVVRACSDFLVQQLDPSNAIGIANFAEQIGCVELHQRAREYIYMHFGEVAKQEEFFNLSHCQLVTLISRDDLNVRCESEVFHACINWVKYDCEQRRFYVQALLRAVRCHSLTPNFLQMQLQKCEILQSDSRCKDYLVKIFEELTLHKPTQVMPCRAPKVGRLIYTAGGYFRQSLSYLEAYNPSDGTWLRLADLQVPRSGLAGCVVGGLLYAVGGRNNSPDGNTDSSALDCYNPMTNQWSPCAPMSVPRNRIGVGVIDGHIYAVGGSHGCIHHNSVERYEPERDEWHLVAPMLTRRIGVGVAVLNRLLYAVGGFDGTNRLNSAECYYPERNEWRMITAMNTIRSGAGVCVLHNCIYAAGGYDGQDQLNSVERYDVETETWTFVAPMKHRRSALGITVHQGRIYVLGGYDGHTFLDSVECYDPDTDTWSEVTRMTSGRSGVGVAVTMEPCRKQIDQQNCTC
# EBNA-1 inhibitor: blocks EBNA-1 binding to DNA; EBNA-1 DNA binding, fluorescence polarization; inhibition, % at 14.8 µM; actives 0.34% (n = 300,000); AID 1950; in the data active = inhibition above about 28%
# eLon confirm: E. coli Lon inhibition confirmation. shares compounds with eLon inh. purified E. coli Lon, fluorescence polarization. inhibition, % at 7.94 µM. actives 31% (n = 1,400). AID 602230; in the data active = inhibition above about 16%
# A number is an active result; – = inactive; · = not tested or not shown; + = active, no number. Shown are actives, neighbours in structure and some others; about 0.85% of the full set was active somewhere.
SMILES,eLon inh,ZTA counter,LANA DNA inh,Keap1 Nrf2 FP,EBNA-1 inhibitor,eLon confirm
Cc1c(N)cccc1N,–,–,–,–,·,·
CC12CCC(C(=O)NNC(=O)c3ccc(Br)cc3)(OC1=O)C2(C)C (centres undefined),18,–,–,–,–,–
O=C1c2ccccc2S(=O)(=O)N1CC(O)Cn1ccc2ccccc21 (centres undefined),112,–,–,–,–,45
Cc1nc(CC(=O)N2CCN(c3cccc(C)c3C)CC2)cs1,24,–,–,–,–,–
CC(NC(=O)NC(=O)c1ccc(F)cc1)C1CC1 (centres undefined),26.5,·,–,–,·,–
CCOC(=O)C(C(=O)OCC)c1cc(Br)c2noc3c2c1C(=O)c1ccccc1-3,–,–,–,–,–,·
CCOC(=O)N(C)OC(=O)Nc1ccc(Cl)c(Cl)c1,19,–,–,–,–,25
Cc1ccc(C)c(NC(=S)N=Nc2c(O)n(C)c3ccc(S(=O)(=O)N4CCOCC4)cc23)c1,–,–,–,–,–,·
O=C(O)/C=C/C(=O)NC1CCC(CC2CCC(NC(=O)/C=C/C(=O)O)CC2)CC1 (centres undefined),–,–,–,–,–,·
Cc1ncoc1C(=O)N1CCCC(C(=O)c2cccc3ccccc23)C1 (centres undefined),–,–,–,–,–,·
COc1ccc(/C=C/c2cc(C(=O)O)c3ccccc3n2)cc1,+,–,–,–,–,–
Cc1ccsc1C(=O)N1CCC1(C)C(=O)NCc1cccnc1 (centres undefined),–,·,·,·,·,·
O=C(NCCS(=O)(=O)NC1CCCC1)c1ccc(F)cc1,–,–,–,–,–,·
CC(=O)c1c(C)[nH]c(C(=O)NNC(=O)c2ccc(Br)cc2)c1C,–,·,–,–,·,·
COC(=O)c1cc(S(=O)(=O)N2c3ccccc3CC2C)cn1C (centres undefined),–,–,–,–,–,·
COc1ccc(NC(=O)CS(=O)c2cccc(C(F)(F)F)c2)cc1 (centres undefined),–,–,–,–,–,·
Nc1cnccc1C(=O)O,131.0,–,–,–,–,79.9
COc1ccc(-n2c(SC(C)C(=O)Nc3ccc(NC(C)=O)cc3)nc3ccccc3c2=O)cc1OC (centres undefined),–,–,–,–,–,·
COC(=O)c1cc(Nc2cc(C)c3c(O)cccc3n2)cc(C(=O)OC)c1,–,–,–,–,–,·
C=CCOc1ccccc1CNc1ccc2[nH]c(=O)[nH]c2c1,25,–,–,–,–,–
C[C@H](CO)N1C[C@H](C)[C@H](CN(C)C(=O)Nc2cccc(F)c2)Oc2cc(C#CC3(O)CCCC3)ccc2S1(=O)=O,12.5,·,·,·,·,–
Cc1cccc(N2N=C(C(=O)O)CCC2=O)c1,37,–,–,–,–,–
S=c1[nH]nc(-c2ccc3ccccc3n2)n1-c1ccc2ncccc2c1,20,–,–,–,–,–
N=C1CCC(=N)c2c1c(O)c1ccccc1c2O,28.7,36.8,–,–,–,44.3
O=C(Nc1cccc(C(=O)N2CCCCC2)c1)C1CCCC1,16,·,–,–,·,–
SMILES,eLon inh,ZTA counter,LANA DNA inh,Keap1 Nrf2 FP,EBNA-1 inhibitor,eLon confirm
COCCn1nnnc1CN(Cc1ccco1)Cc1cc2cc3c(cc2[nH]c1=O)OCO3,23,–,–,–,–,–
Oc1cccc(N2Cc3ccccc3C2)c1,–,–,–,–,–,·
CCCNC(=O)c1ccc2c(=O)c(O)c(-c3cccc(Br)c3)[nH]c2c1,143,–,–,–,–,135
O=C(O)/C=C\C(=O)NC1CCCCC1,28.2,–,–,–,–,–
O=C(/C(=C/O)N=Nc1ccccc1)c1cccs1,21.8,–,–,–,–,–
O=c1[nH]nc(CNc2ccc(O)cc2)c2ccccc12,51.4,–,–,–,–,–
N#C/C(=C\c1ccc(O)c(O)c1)C(=O)N1CCCC1,–,–,–,–,–,·
COC(=O)c1cc2c(=O)n3ccccc3nc2n(Cc2cccnc2)c1=N,·,–,·,·,–,·
O=C1CC(=O)N(Cc2cccs2)C(=O)N1,–,–,–,–,–,·
O=C(O)CCC1(C(=O)O)OCCc2ccccc21 (centres undefined),17,–,–,–,–,–
COCCn1nnnc1CN1CCN(c2cccc(C(F)(F)F)c2)CC1,–,–,–,–,–,·
O=C(CNC(=O)c1cccc(F)c1)N/N=C/C=C/c1ccccc1,17,–,–,–,–,–
COc1cc(OC)c(OC)cc1/C=C/c1cc(C(=O)O)c2ccccc2n1,–,–,–,–,–,·
O=C(CNC(=O)c1ccc(Br)o1)NNC(=O)c1ccccc1,96,·,–,–,·,–
O=C(Nc1ccc(Cl)cc1)Nc1ccc(N2CCC(C(F)(F)F)CC2)nc1,47,–,–,–,–,–
CC12CCC(C(=O)Nc3ccc(Br)cn3)(OC1=O)C2(C)C (centres undefined),–,–,·,·,–,·
CC1CC(=O)c2cnc(NCC3CCCO3)nc2C1 (centres undefined),16,–,–,–,–,–
CCCNC(=O)c1ccc2c(=O)c(O)c(-c3ccc(F)cc3)[nH]c2c1,163,–,–,–,–,100
NNC(=O)CSc1ncc(-c2ccccc2)[nH]1,15,–,–,–,–,–
Cc1ccc2cccc(N)c2n1,31,–,–,–,–,–
CN1CCN(S(=O)(=O)c2cccc(C(=O)N3CCN(c4ccccc4F)CC3)c2)CC1,–,–,–,–,·,·
COc1cccc(/C(C)=N/Nc2ccc(S(=O)(=O)N3CCCCC3)cn2)c1,22,–,–,–,·,–
CCn1ccc(C(=O)Nc2ncc(C)s2)n1,–,–,–,–,–,·
CCC1(CC)C(=O)C2=C3C1[C@H](C(=O)OC)C=C(C(=O)OC)C[C@H]3n1c(=O)n(-c3ccccc3)c(=O)n1[C@H]2C (some centres undefined),–,–,–,–,–,·
Cc1cccc(/C=N/NC(=O)C(C)Nc2cccc3ccccc23)n1 (centres undefined),61,–,–,–,–,105
SMILES,eLon inh,ZTA counter,LANA DNA inh,Keap1 Nrf2 FP,EBNA-1 inhibitor,eLon confirm
COC(=O)c1ccc(/C=N/N2CCN(Cc3ccccc3)CC2)cc1,–,–,–,–,–,·
O=C(O)c1ccc2c(c1)S(=O)(=O)c1cc(N3CCN(c4cnccn4)CC3)ccc1C2=O,–,·,·,·,·,·
COc1cc(NCCCCCCN)c2ncccc2c1OC,–,·,–,–,·,·
Cc1cc(C)c2c(c1)-c1cc(C)nn1C(c1ccc3c(c1)OCO3)N2 (centres undefined),20.8,–,–,–,–,–
Cc1cc2n(n1)C(c1ccc3c(c1)OCO3)Nc1c(C)cccc1-2 (centres undefined),–,–,–,–,–,·
COc1ccccc1NC(=O)COC(=O)c1ccccc1C(=O)N1CCN(c2ccccc2)CC1,24,–,·,·,–,–
COc1cc(NC(C)CCCNC(C)C)c2ncccc2c1OC (centres undefined),30,·,–,–,·,–
CCCCOC(=O)/C=C/c1ccc(OC(=O)OC)c(OC(=O)OC)c1,27.7,–,–,–,–,–

# Screening data (PubChem BioAssay)
